{
  "source": "PubChem BioAssay AID1159580",
  "about": "(chemical genetic matrix, 2015)",
  "assay": "chemical genetic growth profiling, strain panel (AID 1159580);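 note: tested at 20 µM; growth read once vehicle control cultures reached saturation at 30 °C; 1 = growth at the plate median or of vehicle wells; lower values mean less growth of the strain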",
  "conditions": "S. cerevisiae deletion strains, growth OD",
  "note": "Screen size: about 5,500 compounds; about 2,000 (36%) were called active. Not shown: some 18% with an inconclusive outcome. The list shows a part of the results. A number with no mark means an inactive call. Cut-off read from the data, not from the text of the source: active = normalized growth mostly below about 0.91 (no sharp cut-off); inconclusive = no clear call, values can overlap the other calls; inactive = mostly above about 0.92.",
  "data": [
    {"compound": "CCCCCCCCCCCCCCCCOP(=O)([O-])OCC[N+](C)(C)C", "values": [
      {"measurement": "normalized growth", "setting": "locus YAL021C, strain ccr4, active compounds read low", "value": "0.0619 (active)"},
      {"measurement": "normalized growth", "setting": "locus YAL026C, strain drs2, active compounds read low", "value": "0.0625 (active)"},
      {"measurement": "normalized growth", "setting": "locus YAL030W, strain snc1, active compounds read low", "value": "0.0575 (active)"},
      {"measurement": "normalized growth", "setting": "locus YBL061C, strain skt5, active compounds read low", "value": "0.0614 (active)"},
      {"measurement": "normalized growth", "setting": "locus YBR009C, strain hhf1, active compounds read low", "value": "0.0673 (active)"},
      {"measurement": "normalized growth", "setting": "locus YBR023C, strain chs3, active compounds read low", "value": "0.0636 (active)"},
      {"measurement": "normalized growth", "setting": "locus YBR171W, strain sec66, active compounds read low", "value": "0.0767 (active)"},
      {"measurement": "normalized growth", "setting": "locus YBR231C, strain swc5, active compounds read low", "value": "0.0637 (active)"},
      {"measurement": "normalized growth", "setting": "locus YBR279W, strain paf1, active compounds read low", "value": "0.0644 (active)"},
      {"measurement": "normalized growth", "setting": "locus YCL011C, strain gbp2, active compounds read low", "value": "0.0569 (active)"},
      {"measurement": "normalized growth", "setting": "locus YCL016C, strain dcc1, active compounds read low", "value": "0.0649 (active)"},
      {"measurement": "normalized growth", "setting": "locus YCL061C, strain MRC1, active compounds read low", "value": "0.0638 (active)"},
      {"measurement": "normalized growth", "setting": "locus YCL069W, strain vba3, active compounds read low", "value": "0.0585 (active)"},
      {"measurement": "normalized growth", "setting": "locus YCR088W, strain abp1, active compounds read low", "value": "0.0589 (active)"},
      {"measurement": "normalized growth", "setting": "locus YDL005C, strain med2, active compounds read low", "value": "0.0739 (active)"},
      {"measurement": "normalized growth", "setting": "locus YDL040C, strain nat1, active compounds read low", "value": "0.062 (active)"},
      {"measurement": "normalized growth", "setting": "locus YDR001C, strain nth1, active compounds read low", "value": "0.0559 (active)"},
      {"measurement": "normalized growth", "setting": "locus YDR069C, strain doa4, active compounds read low", "value": "0.0612 (active)"},
      {"measurement": "normalized growth", "setting": "locus YDR137W, strain rgp1, active compounds read low", "value": "0.105 (active)"},
      {"measurement": "normalized growth", "setting": "locus YDR159W, strain sac3, active compounds read low", "value": "0.0874 (active)"},
      {"measurement": "normalized growth", "setting": "locus YDR195W, strain ref2", "value": "0.133 (active)"},
      {"measurement": "normalized growth", "setting": "locus YDR297W, strain sur2, active compounds read low", "value": "0.0626 (active)"},
      {"measurement": "normalized growth", "setting": "locus YDR334W, strain swr1, active compounds read low", "value": "0.0607 (active)"},
      {"measurement": "normalized growth", "setting": "locus YDR335W, strain msn5, active compounds read low", "value": "0.0579 (active)"},
      {"measurement": "normalized growth", "setting": "locus YDR392W, strain spt3, active compounds read low", "value": "0.0822 (active)"},
      {"measurement": "normalized growth", "setting": "locus YEL003W, strain gim4, active compounds read low", "value": "0.0548 (active)"},
      {"measurement": "normalized growth", "setting": "locus YEL037C, strain rad23, active compounds read low", "value": "0.0549 (active)"},
      {"measurement": "normalized growth", "setting": "locus YEL061C, strain CIN8 (second series), active compounds read low", "value": "0.0587 (active)"},
      {"measurement": "normalized growth", "setting": "locus YER015W, strain faa2, active compounds read low", "value": "0.0638 (active)"},
      {"measurement": "normalized growth", "setting": "locus YER016W, strain bim1, active compounds read low", "value": "0.0622 (active)"},
      {"measurement": "normalized growth", "setting": "locus YER111C, strain swi4, active compounds read low", "value": "0.0695 (active)"},
      {"measurement": "normalized growth", "setting": "locus YER155C, strain BEM2 (second series), active compounds read low", "value": "0.0842 (active)"},
      {"measurement": "normalized growth", "setting": "locus YFR010W, strain ubp6, active compounds read low", "value": "0.0648 (active)"},
      {"measurement": "normalized growth", "setting": "locus YGL167C, strain pmr1, active compounds read low", "value": "0.0766 (active)"},
      {"measurement": "normalized growth", "setting": "locus YGL173C, strain kem1, active compounds read low", "value": "0.082 (active)"},
      {"measurement": "normalized growth", "setting": "locus YGL227W, strain vid30, active compounds read low", "value": "0.0637 (active)"},
      {"measurement": "normalized growth", "setting": "locus YGL240W, strain doc1, active compounds read low", "value": "0.0747 (active)"},
      {"measurement": "normalized growth", "setting": "locus YGL253W, strain hxk2, active compounds read low", "value": "0.0509 (active)"},
      {"measurement": "normalized growth", "setting": "locus YHR013C, strain ard1, active compounds read low", "value": "0.14 (active)"},
      {"measurement": "normalized growth", "setting": "locus YHR027C, strain rpn1, active compounds read low", "value": "0.0701 (active)"},
      {"measurement": "normalized growth", "setting": "locus YHR030C, strain SLT2, active compounds read low", "value": 0.971},
      {"measurement": "normalized growth", "setting": "locus YHR079C, strain IRE1, active compounds read low", "value": 0.967},
      {"measurement": "normalized growth", "setting": "locus YHR142W, strain chs7, active compounds read low", "value": "0.0698 (active)"},
      {"measurement": "normalized growth", "setting": "locus YJL092W, strain hpr5, active compounds read low", "value": "0.0564 (active)"},
      {"measurement": "normalized growth", "setting": "locus YJL095W, strain BCK1 (second series), active compounds read low", "value": "0.0584 (active)"},
      {"measurement": "normalized growth", "setting": "locus YJL095W, strain BCK1, active compounds read low", "value": 0.985},
      {"measurement": "normalized growth", "setting": "locus YJL115W, strain asf1, active compounds read low", "value": "0.0702 (active)"},
      {"measurement": "normalized growth", "setting": "locus YJL129C, strain trk1, active compounds read low", "value": "0.0808 (active)"},
      {"measurement": "normalized growth", "setting": "locus YJL154C, strain vps35, active compounds read low", "value": "0.0578 (active)"},
      {"measurement": "normalized growth", "setting": "locus YJL164C, strain tpk1, active compounds read low", "value": "0.0591 (active)"},
      {"measurement": "normalized growth", "setting": "locus YJL166W, strain qcr8, active compounds read low", "value": "0.061 (active)"},
      {"measurement": "normalized growth", "setting": "locus YJR066W, strain TOR1, active compounds read low", "value": 0.915},
      {"measurement": "normalized growth", "setting": "locus YKL160W, strain elf1, active compounds read low", "value": "0.0625 (active)"},
      {"measurement": "normalized growth", "setting": "locus YKR026C, strain gcn3, active compounds read low", "value": "0.0625 (active)"},
      {"measurement": "normalized growth", "setting": "locus YKR091W, strain srl3, active compounds read low", "value": "0.072 (active)"},
      {"measurement": "normalized growth", "setting": "locus YLL001W, strain dnm1, active compounds read low", "value": "0.0583 (active)"},
      {"measurement": "normalized growth", "setting": "locus YLL026W, active compounds read low", "value": "0.0591 (active)"},
      {"measurement": "normalized growth", "setting": "locus YLL041C, strain sdh2, active compounds read low", "value": "0.058 (active)"},
      {"measurement": "normalized growth", "setting": "locus YLR027C, strain aat2, active compounds read low", "value": "0.0551 (active)"},
      {"measurement": "normalized growth", "setting": "locus YLR113W, strain HOG1, active compounds read low", "value": 1.07},
      {"measurement": "normalized growth", "setting": "locus YLR221C, strain rsa3, active compounds read low", "value": "0.0588 (active)"},
      {"measurement": "normalized growth", "setting": "locus YLR258W, strain gsy2, active compounds read low", "value": "0.0598 (active)"},
      {"measurement": "normalized growth", "setting": "locus YLR262C, strain YPT6 (second series), active compounds read low", "value": "0.0755 (active)"},
      {"measurement": "normalized growth", "setting": "locus YLR320W, strain mms22, active compounds read low", "value": "0.0754 (active)"},
      {"measurement": "normalized growth", "setting": "locus YLR342W, strain FKS1, active compounds read low", "value": "0.0648 (active)"},
      {"measurement": "normalized growth", "setting": "locus YLR357W, strain rsc2, active compounds read low", "value": "0.121 (active)"},
      {"measurement": "normalized growth", "setting": "locus YLR370C, strain arc18, active compounds read low", "value": "0.062 (active)"},
      {"measurement": "normalized growth", "setting": "locus YLR384C, strain iki3, active compounds read low", "value": "0.0585 (active)"},
      {"measurement": "normalized growth", "setting": "locus YML120C, strain ndi1, active compounds read low", "value": "0.0597 (active)"},
      {"measurement": "normalized growth", "setting": "locus YMR058W, strain fet3, active compounds read low", "value": "0.0574 (active)"},
      {"measurement": "normalized growth", "setting": "locus YMR125W, strain sto1, active compounds read low", "value": "0.075 (active)"},
      {"measurement": "normalized growth", "setting": "locus YMR129W, active compounds read low", "value": "0.0586 (active)"},
      {"measurement": "normalized growth", "setting": "locus YMR205C, strain PFK2, active compounds read low", "value": "0.0871 (active)"},
      {"measurement": "normalized growth", "setting": "locus YMR231W, strain pep5, active compounds read low", "value": "0.173 (active)"},
      {"measurement": "normalized growth", "setting": "locus YNL071W, strain lat1, active compounds read low", "value": "0.0608 (active)"},
      {"measurement": "normalized growth", "setting": "locus YNL183C, strain NPR1, active compounds read low", "value": 0.912},
      {"measurement": "normalized growth", "setting": "locus YNL209W, strain ssb2, active compounds read low", "value": "0.0625 (active)"},
      {"measurement": "normalized growth", "setting": "locus YNL248C, strain rpa49, active compounds read low", "value": "0.0698 (active)"},
      {"measurement": "normalized growth", "setting": "locus YNL322C, strain KRE1 (second series), active compounds read low", "value": "0.0641 (active)"},
      {"measurement": "normalized growth", "setting": "locus YNR049C, strain mso1, active compounds read low", "value": "0.0585 (active)"},
      {"measurement": "normalized growth", "setting": "locus YOR001W, strain rrp6, active compounds read low", "value": "0.0712 (active)"},
      {"measurement": "normalized growth", "setting": "locus YOR070C, strain gyp1, active compounds read low", "value": "0.0615 (active)"},
      {"measurement": "normalized growth", "setting": "locus YOR080W, strain dia2, active compounds read low", "value": "0.0657 (active)"},
      {"measurement": "normalized growth", "setting": "locus YOR083W, strain WHI5, active compounds read low", "value": "0.0753 (active)"},
      {"measurement": "normalized growth", "setting": "locus YOR106W, strain vam3, active compounds read low", "value": "0.0675 (active)"},
      {"measurement": "normalized growth", "setting": "locus YOR231W, strain MKK1, active compounds read low", "value": 0.953},
      {"measurement": "normalized growth", "setting": "locus YOR265W, strain rbl2, active compounds read low", "value": "0.0614 (active)"},
      {"measurement": "normalized growth", "setting": "locus YOR270C, strain vph1, active compounds read low", "value": "0.093 (active)"},
      {"measurement": "normalized growth", "setting": "locus YOR290C, strain snf2, active compounds read low", "value": "0.069 (active)"},
      {"measurement": "normalized growth", "setting": "locus YPL051W, strain arl3, active compounds read low", "value": "0.0646 (active)"},
      {"measurement": "normalized growth", "setting": "locus YPL078C, strain atp4, active compounds read low", "value": "0.0596 (active)"},
      {"measurement": "normalized growth", "setting": "locus YPL106C, strain sse1, active compounds read low", "value": "0.0983 (active)"},
      {"measurement": "normalized growth", "setting": "locus YPL240C, strain hsp82, active compounds read low", "value": "0.0574 (active)"},
      {"measurement": "normalized growth", "setting": "locus YPL256C, strain CLN2, active compounds read low", "value": 1.01}
    ]}
  ]
}
